Rows were chosen to be rich in hits. Some 2.5% of all compounds tested hit in one or more screens of this group.
rCAG RNA binder: molecules binding r(CAG) RNA repeats; AID 651821; 370,000 compounds, 1.3% hits; inhibition, % at 3 µM; r(CAG) RNA repeat, TO-PRO-1 dye displacement fluorescence;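 active = inhibition above the plate cutoff, the mean of all test compounds on that plate plus 3 SD, cut at about 35% in these data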;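 note: higher means more dye released from RNA so lower well fluorescence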
ABCB6 inh MLPCN: blocks the human ABCB6 transporter; fluorescence ratio to DMSO, % at 10 µM; 360,000 compounds, 0.19% hits; K562-ABCB6 porphyrin accumulation, flow cytometry, 1 h; stronger effect = lower value; Q9NP58;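 active = fluorescence ratio to DMSO below 75%, the collection mean minus 3 SD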;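 note: signal is porphyrin accumulated inside mitochondria; lower ratio means ABCB6 inhibition with less porphyrin fluorescence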
Target sequence (Q9NP58 whole entry, looked up): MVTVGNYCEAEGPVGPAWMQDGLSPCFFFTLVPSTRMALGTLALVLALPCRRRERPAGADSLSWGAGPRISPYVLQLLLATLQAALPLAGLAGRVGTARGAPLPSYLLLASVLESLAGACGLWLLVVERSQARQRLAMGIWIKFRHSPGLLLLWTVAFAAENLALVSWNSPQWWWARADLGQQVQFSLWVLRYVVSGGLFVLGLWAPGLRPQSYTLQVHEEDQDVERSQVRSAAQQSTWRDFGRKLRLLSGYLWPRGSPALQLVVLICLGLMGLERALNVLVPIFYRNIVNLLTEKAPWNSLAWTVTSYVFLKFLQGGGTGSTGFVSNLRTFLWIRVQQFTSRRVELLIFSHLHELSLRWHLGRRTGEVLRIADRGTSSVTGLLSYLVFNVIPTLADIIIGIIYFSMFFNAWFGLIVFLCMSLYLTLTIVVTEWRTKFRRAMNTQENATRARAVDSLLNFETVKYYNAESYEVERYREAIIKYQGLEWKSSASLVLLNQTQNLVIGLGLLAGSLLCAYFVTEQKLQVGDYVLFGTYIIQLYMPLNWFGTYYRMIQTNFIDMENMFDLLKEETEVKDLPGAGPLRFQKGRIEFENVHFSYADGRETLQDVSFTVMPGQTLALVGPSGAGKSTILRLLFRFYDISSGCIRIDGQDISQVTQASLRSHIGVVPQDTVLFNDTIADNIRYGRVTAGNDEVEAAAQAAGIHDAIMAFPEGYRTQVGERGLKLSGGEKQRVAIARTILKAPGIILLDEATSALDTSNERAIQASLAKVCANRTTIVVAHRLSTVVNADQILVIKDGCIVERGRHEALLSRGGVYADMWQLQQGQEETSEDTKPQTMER
Exocytosis inh: lytic granule exocytosis inhibition | 360,000 compounds, 0.66% hits | inhibition, % at 10 µM | TALL-104 LAMP-1 surface exposure, flow cytometry; cells stimulated with thapsigargin and PMA;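 active = inhibition above about 55%, limit read from the data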
PG9 binder: binds the HIV-1 gp120 antibody PG9; TR-FRET gp120-PG9 antibody binding; inhibition, % at 6.7 µM; 360,000 compounds, 0.43% hits; AID 624416; in the data active = inhibition above about 8.5%
Granule exo CP1: blocks lytic granule exocytosis | 1,500 compounds, 11% hits | AID 651954 | TALL-104 cells, LAMP-1 externalization, flow cytometry; stimulated with PMA plus thapsigargin | inhibition, % at 10 µM | shares compounds with Exocytosis inh; in the data active = inhibition above about 60%
rCAG bind conf: r(CAG) RNA repeat binding, confirmation; shares compounds with rCAG RNA binder; 4,300 compounds, 70% hits; TO-PRO-1 dye displacement fluorescence; inhibition, % at 3 µM;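 active = inhibition above a per-plate cutoff, the mean inhibition of sample wells plus 3 SD, cut at about 35% in these data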;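 note: loss of TO-PRO-1 fluorescence as compound displaces dye from 1x1 AA loop RNA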
dCAG dye counter: disrupts DNA CAG TO-PRO-1 complex, flagging rCAG hits | shares compounds with rCAG RNA binder | d(CAG) DNA oligo TO-PRO-1 dye displacement, fluorescence | inhibition, % at 3 µM | 4,300 compounds, 94% hits | AID 652068;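 active = inhibition above its plate's cutoff, the mean test-well inhibition plus 3 SD, cut at about 4.8% in these data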;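 note: hits displace the dye from DNA and so lower well fluorescence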
Numbers stand for hits; n = inactive; x = no result given.

SMILES	rCAG RNA binder	ABCB6 inh MLPCN	Exocytosis inh	PG9 binder	rCAG bind conf	dCAG dye counter	others
CC(C)(O)/C=C/C(=O)C(C)(O)C1C(O)CC2(C)C3CC=C4C(C=C(O)C(=O)C4(C)C)C3(C)C(=O)CC12C (stereo unspecified)	n	n	n	n	x	x
Cc1ccc(-n2c(C)cc(/C=C3/C(=O)NC(=O)N(Cc4ccco4)C3=O)c2C)cc1	n	n	n	n	x	x
CC(Cc1ccccc1)NCc1ccccc1O (stereo unspecified)	n	n	n	n	x	x
CCOC(=O)[C@]12Cc3ccc(C)cc3[C@H]1N(C1CCCCC1)C(=O)c1cc(OC)ccc12	n	n	84	n	x	x	Granule exo CP1=n
CNc1ccc2oc(C[C@H]3O[C@@]4(CC[C@H]3C)O[C@H]([C@H](C)C(=O)c3ccc[nH]3)[C@H](C)C[C@H]4C)nc2c1C(=O)O	79	n	n	n	38	7.3
O=C1CC(=O)N(Cc2ccccc2)C(=S)N1	72	n	n	n	n	n
Cc1cc(/C=C2\C(=O)NC(=O)N(Cc3ccccc3)C2=O)c(C)n1-c1ccc(Cl)c(C(=O)O)c1	43	n	n	n	65	24
CCOC(=O)[C@]12Cc3cc(Cl)ccc3[C@H]1N(C1CCCCC1)C(=O)c1cc(OC)ccc12	n	n	100	n	x	x	Granule exo CP1=92
Cc1ccc(OCCn2cccc2/C=C2/C(=O)NC(=O)N(Cc3ccco3)C2=O)cc1	36	n	n	n	n	8.7
C(#CCN1CCCCC1)CN1CCCCC1	x	n	n	x	x	x
Cc1cc(OCC(=O)NC(Cc2ccc(Cl)cc2)C(=O)O)c2c3c(c(=O)oc2c1)CCC3 (stereo unspecified)	54	n	n	n	54	16
Cc1ccc(OCC(=O)N2CCN(C3CCC(c4ccccc4)CC3)CC2)cc1 (stereo unspecified)	n	n	95	n	x	x	Granule exo CP1=n
CCOC(=O)c1cnc(SCc2ccc(Cl)c(Cl)c2)nc1N1CC1	n	n	n	n	x	x
CN1CCC(O)(c2cccs2)C(C(=O)c2cccs2)C1 (stereo unspecified)	n	n	75	n	x	x	Granule exo CP1=n
CC(Cc1ccccc1)NCC(=O)Nc1cc(N(C)C)nc2ccccc12 (stereo unspecified)	n	n	62	n	x	x	Granule exo CP1=n
Cn1cccc1/C=C1\C(=O)NC(=O)N(Cc2ccco2)C1=O	40	n	n	n	n	n
CCOC(=O)[C@]12Cc3cc(OC)ccc3[C@H]1N(CC(=O)OC)C(=O)c1cc(OC)ccc12	n	n	n	n	x	x
O=C1NC(=O)N(Cc2ccccc2Cl)C(=O)/C1=C/c1cccs1	56	n	n	n	n	n
Cc1ccc(OC(=O)N(C)C[C@H]2OCc3cnnn3CCCC(=O)N([C@H](C)CO)C[C@@H]2C)cc1	n	n	n	n	x	x
COc1ccc(OC)c(N2C(=O)NC(=O)/C(=C/c3ccc([N+](=O)[O-])s3)C2=O)c1	79	n	n	n	73	38
CN(Cc1cccc(-c2ccncc2)c1)C(=O)Oc1ccccc1Cc1ccccc1	x	n	n	x	x	x
CCOC(=O)[C@]12Cc3cc(Cl)ccc3[C@H]1N(Cc1ccccc1)C(=O)c1ccccc12	n	n	87	n	x	x	Granule exo CP1=n
Cc1cc(/C=C2\C(=O)NC(=O)N(Cc3ccco3)C2=O)c(C)n1-c1ccc(C(=O)O)cc1	n	n	n	n	x	x
COc1ccc(C2=CC(c3ccc4c(c3)OCO4)c3c(c4ccccc4oc3=O)O2)cc1OC (stereo unspecified)	n	n	n	n	x	x
Cc1cc(C=C2C(=O)NC(=S)NC2=O)c(C)n1C1CCCC1	35	n	n	n	n	9.6
SMILES	rCAG RNA binder	ABCB6 inh MLPCN	Exocytosis inh	PG9 binder	rCAG bind conf	dCAG dye counter	others
CCc1ccc(N2C(=O)NC(=O)/C(=C\c3cccn3CCOc3ccc(C(C)C)cc3)C2=O)cc1	n	n	n	n	x	x
C/C=C1/C[C@@H](C)[C@](O)(CO)C(=O)OCC2=CCN3CC[C@@H](OC1=O)[C@@H]23	n	n	n	n	x	x
CCOC(=O)[C@]12Cc3c(cc(OC)c(OC)c3OC)[C@H]1N(C1CCCCC1)C(=O)c1ccccc12	n	n	63	n	x	x	Granule exo CP1=n
COc1ccc(CC(=O)Nc2ccc(C#N)c(Cl)c2)cc1S(=O)(=O)N1CCOCC1	n	n	n	n	x	x
O=C1NCN(c2ccccc2)C12CCN(C(c1nnnn1C1CCCC1)C1CC1)CC2 (stereo unspecified)	n	n	n	n	x	x
N#CCC[C@@H]1CC[C@]2(CCCN(Cc3ccccn3)C2)O1	n	x	x	x	x	x
O=c1[nH]c2ccccc2n1C1CCN(C(c2cc3ccccc3o2)c2nnnn2-c2ccc3c(c2)OCCO3)CC1 (stereo unspecified)	n	n	n	n	x	x
c1ccc(C(c2ccccc2)c2ccncc2)cc1	n	n	n	n	x	x
COC(=O)C1=C(c2ccc(Cl)c(C(F)(F)F)c2)C[C@@H]2CC[C@H]1N2C(=O)NCCOc1ccccc1	x	n	n	x	x	x
CN1C(=O)C(=Cc2ccc(Sc3ccccc3)o2)C(=O)N(C)C1=S	54	11	n	n	58	21
O=c1[nH]c2ccccc2n1C1CCN(C(CCc2ccccc2)c2nnnn2C2CCCCC2)CC1 (stereo unspecified)	n	n	n	n	x	x
COC(=O)c1ccc(NC(=O)CSc2nc3ccc(N4C(=O)C5C6C=CC(C6)C5C4=O)cc3s2)cc1 (stereo unspecified)	n	n	81	n	x	x	Granule exo CP1=85
O=C1NC(=O)N(Cc2ccc(F)cc2)C(=O)/C1=C\c1ccoc1	48	n	n	n	38	11
COC1C(O)C(C)OC(OC2CCC3(C)C(CCC4C3C(O)CC3(C)C(C5=CC(=O)OC5)CCC43O)C2)C1O (stereo unspecified)	n	n	n	n	x	x
CCOC(=O)[C@]12Cc3cc(N(C)C)ccc3[C@H]1N(Cc1ccccc1)C(=O)c1ccccc12	n	n	n	n	x	x
CN(C)C1C(=O)C(C(N)=O)=C(O)C2(O)C(=O)C3=C(O)c4c(O)cccc4C(C)(O)C3C(O)C12 (stereo unspecified)	73	n	n	n	n	9.1
CCOC(=O)[C@]12Cc3cc(C)ccc3[C@H]1N(C1CCCCC1)C(=O)c1ccccc12	n	n	60	n	x	x	Granule exo CP1=n
Cc1cc(/C=C2\C(=O)NC(=O)N(Cc3ccccc3Cl)C2=O)c(C)n1-c1ccc(C(=O)O)cc1	39	n	n	n	59	18
Nc1nc(Cl)nc2c1ncn2C1CCC(CO)O1 (stereo unspecified)	n	n	n	n	x	x
COc1ccc(CCN)cc1S(N)(=O)=O	n	x	n	n	x	x
O=C(N/N=C/c1c(O)n(CCC2=CCCCC2)c(=O)[nH]c1=O)c1ccccc1	46	n	n	n	40	11
Cc1ccc(/C=C2\C(=O)NC(=O)N(Cc3ccccc3Cl)C2=O)o1	n	n	n	n	x	x
CN(C)c1ccc(/C=C2\C(=O)NC(=O)N(Cc3ccc(F)cc3)C2=O)cc1	n	n	n	n	x	x

Screening results (PubChem)
